Autophagy mod = alters autophagy in cells | MEF GFP-LC3 puncta imaging; test concentration mostly 10 µM | calls only at 10 µM (by protocol) | hit rate 0.98% among 190,000 | AID 463193;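 active = percentage of spot-positive cells more than 3 SD above its plate mean, without a fluorescence outlier flag or 80% toxicity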;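 also: spot-positive cell cutoff set from DMSO-treated cells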
Insulin prom inh = TRM-6 insulin promoter activity inhibition | hit rate 0.9% among 130,000 | AID 1273 | TRM-6 cells (human fetal islet line), insulin promoter-eGFP reporter, imaging; reporter expression induced with tamoxifen | inhibition, % at 2 µM;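 active = inhibition above the mean plus 3 SD, with well images judged a real hit on visual review, cut at about 60% in these data, passing the limit was not always enough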
Insulin prom up = MIN6 insulin promoter up-regulation. MIN6 insulin promoter-GFP reporter, high-content imaging; hits give high values. z-score at 5 µM. hit rate 0.3% among 190,000. AID 1625;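 active = z-score above 3 at 5 µM with at least 500 cells counted in the well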
WT yeast gro inh = growth inhibition of WT yeast, mitochondrial fusion screen | inhibition, % at 10 µM | hit rate 2.1% among 190,000 | AID 1362 | mitochondrial fusion phenotypic screen, WT strain; in the data active = inhibition above about 58%; tested in S. cerevisiae
Lmaj promast = Leishmania major promastigote growth inhibition; Leishmania major promastigotes, resazurin fluorescence viability; inhibition, % at 10 µM; hit rate 9% among 200,000; AID 1063; in the data active = inhibition above about 50%;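 also: promastigotes grown with compound for 44 hours at 28 °C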
* marks the source's active call; other numbers are inactive results; i = inactive; u = inconclusive; x = not tested or not shown; + = active, no number. Compounds with a hit are over-represented: about 11% of the library has one in this group of screens.

SMILES	Autophagy mod	Insulin prom inh	Insulin prom up	WT yeast gro inh	Lmaj promast
COc1cc(C(=O)NNC2=CC(=O)CC(C)(C)C2)cc(OC)c1OC	i	x	0.66	0	-4
COc1ccc(Cl)cc1S(=O)(=O)N1CCN(Cc2ccc3c(c2)OCO3)CC1	i	25	x	65*	72*
O=[N+]([O-])c1cccc(N/N=C/c2cccc(O)c2O)c1	i	-27	x	62*	90*
CCCCOc1ccc(CONS(=O)(=O)c2ccc(NC(C)=O)cc2)cc1Cl	i	12	-0.91	74*	14
CCN(CC)S(=O)(=O)c1ccc(OC)c(NC(=O)c2cccs2)c1	i	x	-0.49	1	8
COc1ccc(C2=NN(C(=S)Nc3ccccc3)C(c3ccccc3)C2)cc1 (stereo not drawn)	i	6	1.4	41	96*
CCCCC(=O)NNC(=S)NCc1ccccc1	i	x	0.06	-12	-2
Cc1ccc(OCCOCCN(C)C)c(Cl)c1	i	19	0.36	3	85*
Cc1ccc(C)c(NC(=S)Nc2ncccc2C)c1	i	x	-0.54	68*	16
Cc1ccccc1-n1c(SCC(=O)N2CCC(C(=O)O)CC2)nnc1-c1ccncc1	i	-44	0.06	5	0
CN(C)S(=O)(=O)c1ccc(NC(=O)N2CCN(c3cccc(C(F)(F)F)c3)CC2)cc1	i	43	0.4	-6	21
O=C(c1cccc2cccc(O)c12)N1CCCCC1	+	x	-0.1	-4	-8
O=c1[nH]c(=O)n([C@H]2C[C@H](O)[C@@H](CO)O2)cc1F	i	-24	x	-5	82*
COCCNC(=O)c1cc(OC)c(OC)cc1[N+](=O)[O-]	i	47	0.46	7	-12
O=C(NC(=S)NCCN1CCOCC1)c1ccc(Cl)cc1	i	-62	x	11	-2
COc1ccc(NC(=O)CN2CCC(Cc3ccccc3)CC2)cc1S(=O)(=O)N1CCOCC1	i	x	x	-19	-1
CCCCN(CCCC)CCNC(=O)CSCc1ccc(C)cc1	i	x	x	-5	83*
COc1cccc(C2c3c(-c4ccccc4O)n[nH]c3C(=O)N2Cc2ccco2)c1 (stereo not drawn)	x	x	-0.03	x	x
CCn1c(C)nc2cc(C(=O)OC(C(F)(F)C(F)F)C(F)(F)C(F)F)ccc21	i	35	u	81	100*
CCCNC1=C(N(C(C)=O)c2cccc(F)c2)C(=O)c2ccccc2C1=O	i	36	-1.2	53	99*
COc1cc(C(F)(F)F)c(C(=O)NCc2cccc(Cl)c2)cn1	x	x	-0.94	x	x
O=C(COC(=O)C1CCCC1)NCc1ccc(Cl)cc1	i	26	-0.3	1	-8
CCCNC(=O)Nc1ccsc1C(=O)OC	i	x	-0.63	-7	-4
Cc1nonc1CC(=O)N1CCCC(C(=O)c2ccc(Cl)cc2)C1 (stereo not drawn)	i	x	-0.21	-7	-4
CCOc1cccc2cc(-c3csc(NC(=O)CCC(=O)NCCCN4CCC(C)CC4)n3)c(=O)oc12	i	x	x	5	62*
SMILES	Autophagy mod	Insulin prom inh	Insulin prom up	WT yeast gro inh	Lmaj promast
O=C(Nc1ccc(Cl)cc1)/C(=C/c1ccc([N+](=O)[O-])cc1)c1nc2ccccc2s1	i	x	-4.9	35	100*
CC(C#N)(Nc1ccc(Cl)cc1)c1cccnc1 (stereo not drawn)	i	14	-0.34	6	70*
CSc1nnc(-c2cccc(C)c2)n1N	i	23	0.95	-19	-3
COC(=O)CCC(=O)NC(=S)Nc1cc(Cl)ccc1Cl	i	x	0.11	-6	-6
CSc1nc(-c2ccc(Cl)cc2)nn1C(=O)c1ccco1	i	83*	1.2	-7	-1
COc1ccc(C(=O)c2ccc([N+](=O)[O-])cc2Cl)cc1	i	x	-0.09	2	8
COc1ccc(C)cc1NC(=O)C(OC(=O)CNC(=O)c1ccc(Br)cc1)c1ccccc1 (stereo not drawn)	i	-15	-0.07	23	52*
COc1ccc(S(=O)(=O)N(C)CC(=O)N2CCC(C)CC2)cc1Cl	i	53	0.65	-10	97*
Cc1ccccc1-c1nc(P(=O)(c2ccccc2)c2ccccc2)c(N2CCOCC2)o1	x	x	-0.31	x	x
OCC1(CC2CCCCO2)CCN(C/C=C/c2ccccc2)CC1 (stereo not drawn)	i	0	0.11	12	89*
Cc1ccc(S(=O)(=O)Nc2nc3ccccc3nc2N2CCN(c3ccccc3F)CC2)cc1	i	57	-0.2	7	35
COc1ccccc1C(=O)O/N=C(\N)c1ccc(Cl)cc1	i	3	x	15	7

From PubChem BioAssay
